Source: PubChem (National Center for Advancing Translational Sciences (NCATS))
Most compounds without a hit are left out; they make up all but 3.6% or so of the library.
TRHR ag: activates the human TRH receptor; P34981; TRHR cells, calcium flux fluo-8, FDSS agonist mode; activation, % at 2 µM; hit rate 0.18% among 360,000; further: 0% is about no effect
Target sequence (P34981 whole entry, looked up): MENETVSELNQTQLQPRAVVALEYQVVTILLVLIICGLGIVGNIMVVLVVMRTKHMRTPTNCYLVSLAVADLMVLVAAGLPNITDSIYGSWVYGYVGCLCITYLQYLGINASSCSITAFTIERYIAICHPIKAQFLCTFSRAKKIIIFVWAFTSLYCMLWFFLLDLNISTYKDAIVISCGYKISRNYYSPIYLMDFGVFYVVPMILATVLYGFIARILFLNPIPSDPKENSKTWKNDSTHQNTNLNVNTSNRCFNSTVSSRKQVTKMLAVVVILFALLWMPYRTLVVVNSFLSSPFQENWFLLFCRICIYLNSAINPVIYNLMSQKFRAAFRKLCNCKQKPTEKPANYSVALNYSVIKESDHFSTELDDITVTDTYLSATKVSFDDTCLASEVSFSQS
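Agonist-mode FDSS calcium read (Ex 480/Em 530, 1 s cycles) in 1536-well TRHR cells with fluo-8 dye, after 10-cycle baseline and 23 nL compound addition; TRH at EC20 (10 nM final) added afterwards for the enhancer phase.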
D1 potentiator: human D1 dopamine receptor positive modulation. HEK293 TREx D1 cells, calcium flux, dopamine EC20 potentiation. potentiation, % at 10 µM. hit rate 0.036% among 360,000; in the data active means potentiation above about 30%; further: 0% is about no effect
LDHA block: blocks human lactate dehydrogenase A. purified LDHA, NADH/diaphorase-resazurin fluorescence; stronger effect = lower value. hit rate 0.15% among 480,000. activity change, % (values are at about 110 or 230 µM); in the data active means activity change below about -30%;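 further: plate controls were DMSO wells for no effect and wells without enzyme for full effect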
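Remaining NADH was detected by diaphorase (0.133 mg/mL) converting 37 µM resazurin to fluorescent resorufin, read at 0 and 20 minutes. The preceding 5-minute room-temperature reaction used 2 nM LDHA, 0.2 mM sodium pyruvate and 0.06 mM NADH at pH 7.4.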
TRHR enhancer: allosterically enhances the human TRH receptor; P34981; TRHR cells, fluo-8 calcium fluorescence, EC20 TRH enhancement; enhancement, % at 2 µM; hit rate 0.66% among 360,000; in the data active means enhancement above about 30%; further: 0% is about no effect
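Enhancer read-out: after compound pinning and an initial kinetic agonist-mode read, an EC20 of TRH (10 nM final) was injected and fluo-8 calcium signal (Ex 480/Em 530) followed at 1 s/cycle for 100 cycles in TRHR-expressing cells.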
D1 agonist: human D1 receptor agonism | activation, % at 2 µM | P21728 | HEK293 T-REx D1 cells, calcium flux, agonist mode | hit rate 1% among 360,000; further: 0% is about no effect
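Inducible HEK293 T-REx D1 cells, force-coupled to calcium signalling, were plated at 4000 cells/well with tetracycline and held overnight at 30 C. After no-wash calcium dye loading, compound-evoked calcium rise over 180 s flagged agonists.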
D1 antag: antagonists of human D1 dopamine receptor; P21728; HEK293 TREx D1 cells, calcium flux, dopamine EC80; stronger effect = lower value; activity change, negative = inhibition, % at 10 µM; hit rate 3.2% among 360,000; AID 504652; in the data active means activity change below about -30%; further: on the % scale 0 is the no-effect control and ±100 the full control effect
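HEK293 T-REx cells expressing inducible, force-coupled D1 receptor; no-wash Ca dye, 30–90 min RT. Cmpd → 180 s read at 1 Hz → EC80 DA → 180 s read.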
An asterisk follows results filed as active; ? = inconclusive; / = no result shown. Unless noted, no stated cut-off is given here; in the data, active means activation above about 30%; inactive means the rest.

SMILES	TRHR ag	D1 potentiator	LDHA block	TRHR enhancer	D1 agonist	D1 antag
CC(C)(C)C1CCc2c(sc(NC(=O)C3CC=CCC3C(=O)O)c2C#N)C1 (stereo not given)	0	0	0	7	0	-40*
O=C(CCCc1c[nH]c2ccccc12)N[C@@H](Cc1c[nH]c2ccccc12)C(=O)O	0	4	-10	-5	0	-19
COc1ccc(C(=O)Cn2c(C(C)=O)nc3ccccc32)cc1	/	/	25	/	/	/
Cc1ncc(CN2CCC(C(=O)Nc3ccc(-n4cccn4)cc3)CC2)s1	0	13	-2	30*	4	2
Cc1ccc(S(=O)(=O)NCc2ccc(C(=O)N3CCN(Cc4ccccc4)CC3)cc2)cc1	0	-2	0	17	3	5
N#C/C(=C/c1ccc(C#N)cc1)C(=O)Nc1ccc(N2CCOCC2)cc1	/	/	4	/	/	/
CC(=O)N(C1=C(C#N)C(=O)CC(C)(C)C1)c1ccccc1	/	/	1	/	/	/
O=c1[nH]c(CSc2nc3ccccc3[nH]2)nc2c1cnn2-c1ccccc1	0	-6	-3	1	16	-37*
Cc1ccc(S(=O)(=O)N2CCOCC2)cc1C(=O)OCCOc1cccc(Cl)c1	0	2	-1	10	31*	-15
O=[N+]([O-])c1cccc(-c2nc(-c3cccs3)c(-c3cccs3)[nH]2)c1	-1	-8	-1	4	2	-36*
CCC(=O)Nc1nc2n(n1)C(c1ccc(OC)cc1)C=C(c1ccccc1)N2 (stereo not given)	0	-2	/	-3	69*	-3
Cc1ccc(-n2nc3c(c2NC(=O)c2ccc4c(c2)OCO4)CS(=O)C3)c(C)c1 (stereo not given)	0	2	-7	-14	1	-52*
COc1ccc(C(=O)NC2CC2)cc1OC1CCN(Cc2cc(C)c(C)cc2C)CC1	0	-16	-2	12	1	-86*
COc1cccc(N2CC34C=CC(O3)C(C(=O)O)C4C2=O)c1 (stereo not given)	1	0	-4	-2	0	-42*
CCc1ccc(NC(=O)C2CCN(c3nc(-c4ccc(OC)cc4)no3)CC2)cc1	0	-1	-8	18	0	-2
CC(NCCC1(c2ccccc2)CCOC(C)(C)C1)c1ccccc1 (stereo not given)	/	/	4	/	/	/
CCN(CC)CC(=O)NN(Cc1ccccc1)c1ccccc1	0	-4	-17	-7	2	5
Cc1ccccc1NC(=O)COc1ncnc2ccc(Br)cc12	/	/	-2	/	/	/
O=C(CCc1ncc(-c2ccccc2)o1)Nc1ccccn1	/	/	-3	/	/	/
COc1cc(C(=O)Nc2nccs2)ccc1OCc1c(C)noc1C	0	-4	3	7	1	-7
COc1ccc(C(C)NC(=O)CCc2ncc(-c3c(F)cccc3F)o2)cc1F (stereo not given)	/	/	-24	/	/	/
COc1ccc2c(c1)c1c(c(=O)n(Cc3ccccc3)c(=O)n1CC(=O)Nc1ccc(C)cc1C)n2C	-1	-1	-1	3	-1	-65*
COC(=O)c1ccc(N2CCOCC2)c(NC(=O)c2ccc3c(c2)OCO3)c1	0	-5	-13	1	1	-12
Nc1nc(-c2ccccn2)nc(N)c1Cc1ccc(Cl)cc1Cl	2	51*	6	4	34*	305
NC(N)=NN=C1CCC(c2ccccc2)CC1 (stereo not given)	1	37*	-6	21	2	7
SMILES	TRHR ag	D1 potentiator	LDHA block	TRHR enhancer	D1 agonist	D1 antag
CC(OC(=O)c1cc(=O)[nH]c2ccccc12)C(=O)N(C)c1ccccc1 (stereo not given)	/	/	-6	/	/	/
COc1ccc(NC(=O)CSCC(=O)N2CCN(C(=O)c3ccco3)CC2)cc1	0	/	-7	0	3	-63*
CCN(CC)CCOC(=O)c1ccc(NC(=O)CCCN2C(=O)S/C(=C/c3ccc(OC)cc3)C2=S)cc1	1	-9	0	0	3	-65*
COC(=O)c1ccc(Sc2ccc(C)cc2)c(N)c1	-1	-11	-6	-4	10	-36*
CCCN(Cc1cc2ccc(C)cc2[nH]c1=O)S(=O)(=O)c1ccc(Cl)cc1	/	/	-9	/	/	/
Cc1sc2ncnc(NCC(c3ccco3)N(C)C)c2c1C (stereo not given)	0	-6	?	-15	10	-35*
Cn1c(-c2c(N)n(CCc3ccccc3)c3nc4ccccc4nc23)nc2ccccc21	20	-5	8	2	77*	11
NC(=O)C[n+]1cccc2ccccc21	12	-5	-19	-7	45*	-4
COc1ccc(CCNc2nccn(-c3ccc(C)c(C)c3)c2=O)cc1OC	0	-4	-4	14	4	-44*
c1ccc(-c2nc(CSC3=NCCCN3)cs2)cc1	/	/	-2	/	/	/
COc1cc(OC)c(OC)cc1CN1CCN(Cc2ccc(SC)cc2)CC1	0	-2	-30*	23	-2	-3
Cc1ccc(Cl)cc1NC(=O)c1cc2ccccc2cc1O	4	-9	0	-11	27	-45*
COc1cc(NS(=O)(=O)c2ccc(NC(=S)NC(=O)C3CCCC3)cc2)nc(OC)n1	0	-12	1	-6	1	-35*
CN1CCN(CCCNCc2cn(CCC#N)c3ccccc23)CC1	-1	2	-40*	5	0	-2
CSc1ccccc1NC(=O)c1ccccc1	0	-7	-2	7	0	-32*
CN(C)CC/C=C1/c2ccccc2COc2ccc(CC(=O)O)cc21	/	/	-5	/	/	/
COc1ccc(C(=O)COC(=O)C2C3CC4C(OC(=O)C42)C3Br)cc1 (stereo not given)	/	/	7	/	/	/
COc1ccc(Cl)cc1NC(=O)NCC1CCN(Cc2cc(C)ccc2C)CC1	1	-9	-2	1	30	-31*
CN(C)CCNc1nnnc2c1sc1nc(N3CCOCC3)c3c(c12)CC(C)(C)OC3	/	/	-3	/	/	/
COC(=O)C1=NN(c2ccc(Cl)cc2)C2C(=O)N(c3ccccc3OC)C(=O)C12 (stereo not given)	0	-3	0	1	1	3
O=C1CSC(=Nc2cccc(Cl)c2Cl)N1Cc1cccnc1	-1	-4	-2	-8	4	-35*
CC(C)NC(=S)Nc1ccc(Oc2ccccc2)cc1	0	-10	-3	4	30*	-29
O=C(CSC(=S)N1CCCC1)Nc1ncc(Cl)cc1Cl	0	-7	-4	31*	7	-4
Cc1nccn1C(c1ccccc1)c1ccccc1	/	/	-34*	/	/	/
CCN(Cc1nc(-c2ccc(OC)c(OC)c2)no1)S(=O)(=O)c1ccc(OC)cc1	0	2	-3	-4	1	-34*
